Our source for the activity change, negative = inhibition values is PubChem BioAssay AID652062 (Broad Institute, 2013).

Structures are written as SMILES. The whole screen tested about 1,400 compounds, of which about 1,100 (79%) were called active.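 How the source made its calls: active means fitted half-maximal concentration of a falling signal no higher than twice the top valid dose in every test run; inconclusive means runs disagree, or flat partial inhibition, or poor fit; inactive means every run inactive: flat, wrong direction, or potency beyond limit.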 So high a share suggests a set chosen from earlier hits. These entries were drawn from the full list. Results with a measured potency or affinity are listed apart.

The nature of the experiment: inhibitors of clade B AD8 Env fusion, dose response, cell-based, cherry-pick (AID 652062). The settings on record: HeLa-AD8 Env / CEM-CCR5 cell fusion, luciferase; at 35 µM (top of the series) unless noted.
Regarding `Cc1ccc(S(=O)(=O)N(C)C[C@H]2Oc3cc(C4=CCCC4)ccc3S(=O)(=O)N([C@H](C)CO)C[C@H]2C)cc1`, the activity change, negative = inhibition is -41.2%.
The result for `COc1ccc(S(=O)(=O)N(C)C[C@H]2Oc3cc(C4=CCCC4)ccc3S(=O)(=O)N([C@@H](C)CO)C[C@H]2C)cc1` reads 5.51%; that for `COc1cccc(/C=N/NC(=O)CC2C(=O)NN=C2C)c1O` (stereo unspecified), -20%; that for `COc1ccc(CCCC(=O)NCCc2ccccc2)c(C)c1`, 7.11%.
The result for `CCCNC(=O)C[C@@H]1C[C@H]2c3cc(NC(=O)Cc4ccncc4)ccc3O[C@H]2[C@@H](CO)O1` reads 10.9% [at 30 µM]; that for `CCCNC(=O)C[C@@H]1C[C@@H]2c3cc(NC(=O)Cc4ccncc4)ccc3O[C@@H]2[C@@H](CO)O1`, -32.8% [at 30 µM]; that for `CCOc1ccc(NC2c3ccccc3C(=O)N2Cc2ccco2)cc1` (stereo unspecified), 51.2%.
As to `CCN(CC)S(=O)(=O)c1ccc(NC2c3ccccc3C(=O)N2Cc2ccc3c(c2)OCO3)cc1` (stereo unspecified), the activity change, negative = inhibition was -25.4%.
On to `O=C(Nc1cccc(F)c1)c1cc(S(=O)(=O)N2CCC(C(=O)O)CC2)ccc1F`, for which the activity change, negative = inhibition is 43.8%.
As to `O=C(Nc1ccc(Cl)cc1)C1CCCN(C2=NS(=O)(=O)c3ccccc32)C1` (stereo unspecified), the activity change, negative = inhibition was -27% [at 16 µM].
In the case of `C[C@H](CO)N1C[C@H](C)[C@@H](CN(C)C(=O)Nc2cccc3ccccc23)OCCCC[C@H](C)Oc2ccc(N(C)C)cc2C1=O`, the activity change, negative = inhibition was -37.4%.
In the case of `Cc1noc(C)c1NC(=O)N(C)C[C@H]1OCCCC[C@H](C)Oc2ccc(NC(=O)c3ccccc3)cc2C(=O)N([C@H](C)CO)C[C@@H]1C`, the activity change, negative = inhibition was found to be 107%.
With `O=C(N/N=C/c1ccc(-n2ccnc2)cc1)c1cccs1`, the activity change, negative = inhibition is 91.2%.
`Clc1ccc2c(c1)C1=C(C(c3ccncc3)O2)C(c2ccc(Br)cc2)n2ncnc2N1` (stereo unspecified): the activity change, negative = inhibition was found to be 285% [at 16 µM].
On to `NC(Cc1ccc(F)cc1)c1csc(Nc2ccc(C(F)(F)F)cn2)n1` (stereo unspecified), for which the activity change, negative = inhibition was -26.6% [at 16 µM].
Under `Cc1cccc(/C=N\Nc2cn[nH]c(=O)c2Cl)c1` stands 183%.
For `COc1ccc(OC)c(CN2C(=O)c3ccccc3C2c2nnnn2-c2c(C)cccc2C)c1` (stereo unspecified), the activity change, negative = inhibition is -4.67%.
On to `COc1ccc(CCN2C(=O)c3[nH]nc(-c4ccccc4O)c3C2c2cccc(O)c2)cc1OC` (stereo unspecified), for which the activity change, negative = inhibition turned out to be 4.61%.
Take `CN(C(=O)c1cccc(NC(=O)Cc2cccc(NC(=O)C3CCCN(C(=O)C4CCC4)C3)c2)c1)C1CCC1` (stereo unspecified): the activity change, negative = inhibition amounted to 49.5%.
For `COc1ccc(-c2nnc(Nc3nc4c(OC)cccc4s3)o2)cc1`, the activity change, negative = inhibition is -27.2%.
Take `O=C(CCN1CCCCC1)N[C@H]1CC[C@H](CCn2cc(-c3ccccc3)nn2)O[C@@H]1CO`: the activity change, negative = inhibition was -27.5%.
Regarding `O=C(Cc1ccncc1)N[C@H]1CC[C@@H](CCn2cc(-c3ccccc3F)nn2)O[C@@H]1CO`, the activity change, negative = inhibition was -16.3%.
Turning to `O=C(CCN1CCCCC1)N[C@@H]1CC[C@@H](CCn2cc(-c3ccccc3)nn2)O[C@@H]1CO`, the activity change, negative = inhibition was -17.1%.
Regarding `O=C(Nc1cccc(F)c1)N[C@@H]1CC[C@H](CCNS(=O)(=O)c2cccc(Cl)c2)O[C@H]1CO`, the activity change, negative = inhibition turned out to be 101%.
As for `COc1ccccc1S(=O)(=O)n1cc(Cc2ccccc2)c(N)n1`, the activity change, negative = inhibition was -17%.
Regarding `O=C(C[C@@H]1CC[C@@H](NC(=O)c2ccncc2)[C@H](CO)O1)NCCc1ccncc1`, the activity change, negative = inhibition amounted to 38.7%.
`COc1ccc(Nc2cc(C)nc(NCc3ccccc3)n2)cc1`: the activity change, negative = inhibition was -69.2%.
`C[C@@H]1CN([C@@H](C)CO)C(=O)c2cccc(NC(=O)c3cnccn3)c2O[C@H]1CN(C)Cc1ccc(Cl)c(Cl)c1`: the activity change, negative = inhibition was determined as 142% [at 16 µM].
The result for `C[C@@H]1CN([C@H](C)CO)C(=O)c2cccc(NC(=O)c3ccncc3)c2O[C@@H]1CN(C)Cc1ccc(C(=O)O)cc1` reads 3.82%; that for `C[C@@H]1CN([C@@H](C)CO)C(=O)c2cccc(NC(=O)c3ccc(-c4nccs4)cc3)c2O[C@H]1CN(C)CC1CC1`, 28.5%.
In the case of `Cc1onc(-c2ccccc2)c1C(=O)OCCOc1cccc(Cl)c1`, the activity change, negative = inhibition was -18.8%.
As for `CC1(C)N=C(N)N=C(N)N1CCCCc1ccccc1`, the activity change, negative = inhibition worked out at 3.6%.
Under `CS(=O)(=O)N1CCN(c2ccccc2NC(=O)C(c2ccccc2)c2ccccc2)CC1` stands 38.4%; under `O=C(O)C[C@@H]1C=C[C@H](NC(=O)Nc2ccccc2)[C@H](CO)O1`, -16.5%.
Take `O=C(O)C[C@@H]1CC[C@@H](NC(=O)c2ccncc2)[C@H](CO)O1`: the activity change, negative = inhibition was found to be 28.7%.
The result for `O=C(O)C[C@@H]1C=C[C@@H](NC(=O)Nc2ccccc2)[C@H](CO)O1` reads 11.3%.
Turning to `Cc1cccc(C)c1N(CC(O)Cn1c2ccccc2c2ccccc21)S(C)(=O)=O` (stereo unspecified), the activity change, negative = inhibition came out at 16%.
With `C[C@@H]1CN([C@H](C)CO)S(=O)(=O)c2ccc(-c3ccncc3)cc2O[C@@H]1CN(C)Cc1ccc(Oc2ccccc2)cc1`, the activity change, negative = inhibition is 160%.
With `COc1ccccc1C#Cc1ccc2c(c1)O[C@@H](CN(C)Cc1ccncc1)[C@H](C)CN([C@H](C)CO)S2(=O)=O`, the activity change, negative = inhibition is 10.1% [at 16 µM].
On to `Cc1ccc(-c2ccc3c(c2)O[C@@H](CN(C)Cc2cccnc2)[C@H](C)CN([C@H](C)CO)S3(=O)=O)cc1`, for which the activity change, negative = inhibition was -56.7%.
As for `COc1ccccc1CN1C(=O)CN(C2CCCCCC2)C(=O)C1c1ccc(F)cc1` (stereo unspecified), the activity change, negative = inhibition was 20.3%.
With `Cc1ccc(-n2nc3c(c2NC(=O)c2ccco2)CS(=O)C3)cc1` (stereo unspecified), the activity change, negative = inhibition is -28.9%.
Regarding `COc1ccccc1CN(C)C(=O)CN1CCN(C(=O)c2cccs2)CC1`, the activity change, negative = inhibition was -1.14%.
Turning to `O=C(C[C@H]1C[C@@H]2c3cc(NC(=O)C4CCC4)ccc3O[C@@H]2[C@@H](CO)O1)NCc1ccc2c(c1)OCO2`, the activity change, negative = inhibition came to 25.6%.
Under `O=C(C[C@@H]1C[C@@H]2c3cc(NC(=O)C4CCOCC4)ccc3O[C@@H]2[C@H](CO)O1)NCCc1ccccc1` stands -21%; under `CN(C)C(=O)C[C@H]1C[C@@H]2c3cc(NC(=O)NC4CCCCC4)ccc3O[C@@H]2[C@H](CO)O1`, -20.7%.
Under `O=C(C[C@H]1C[C@@H]2c3cc(NC(=O)C4CCC4)ccc3O[C@@H]2[C@@H](CO)O1)NCC(F)(F)F` stands 7.19%; under `O=C(C[C@@H]1C[C@@H]2c3cc(NC(=O)C4CCC4)ccc3O[C@@H]2[C@@H](CO)O1)NCc1ccc2c(c1)OCO2`, 48.6%; under `O=C(C[C@@H]1C[C@H]2c3cc(NC(=O)C4CCOCC4)ccc3O[C@H]2[C@@H](CO)O1)NCc1ccccc1`, 37.3%.
Regarding `O=C(C[C@@H]1C[C@H]2c3cc(NC(=O)NC4CCCCC4)ccc3O[C@H]2[C@@H](CO)O1)NCc1ccncc1`, the activity change, negative = inhibition is 17.5%.
Consider `O=C(C[C@@H]1C[C@@H]2c3cc(NC(=O)C4CCC4)ccc3O[C@@H]2[C@@H](CO)O1)NCC(F)(F)F`, for which the activity change, negative = inhibition was determined as 37%.
